Assay [1] can be described thus: qHTS assay to identify small molecule antagonists of the androgen receptor (AR) signaling pathway using the MDA cell line in the presence of 0.5 nM R1881 - cell viability counter screen (AID 1259242). Also: nearly all actives have a fitted effect of over 45% in size. Also: potency is read from the fitted curve at half-maximal effect. In a few lines:
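qHTS format. MDA-kb2 (MMTV-luc, AR/GR responsive) + cpd + 0.5 nM R1881 final, 16 hr 37C/0% CO2 → CellTiter-Fluor 30 min → fluorescence intensity.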

A short description of assay [2]: qHTS assay to identify small molecule HDAC inhibitors (AID 1259364). Also: potency is read from the fitted curve at half-maximal effect.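 Also: wild-type HCT-116 cells with endogenous class I/II HDAC activity; nearly all actives have a fitted effect of over 45% in size.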 In a few lines:
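Quantitative high-throughput format: overnight-seeded HCT-116 cells got compounds for 2 hr at 37C; HDAC-Glo I/II reagent added, 30 min RT, luminescence measured.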

A short description of assay [3]: qHTS assay to identify small molecule HDAC inhibitors - cell viability counter screen (AID 1259365). Also: series mostly up to about 92 µM; nearly all actives have a fitted effect of over 50% in size. In short, it runs like this: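 Counter screen in wild-type HCT-116 cells: compounds dissolved in DMSO are pin-transferred onto overnight-plated cells and left 2hr at 37C. ATP-based CellTiter-Glo luminescence then measures viable cells.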
The nature of assay [4]: qHTS assay to identify small molecule agonists of the sonic hedgehog signaling (Shh) pathway (AID 1259368; calls by dose curve;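 also: NIH/3T3-derived 3T3Gli1-Luc cells carrying a stable Gli1-driven firefly luciferase reporter; series mostly up to about 92 µM; nearly all actives have a fitted effect of over 15% in size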). In short, it runs like this:
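Quantitative high-throughput format using a Gli1-driven firefly luciferase reporter line derived from NIH/3T3 cells. After a 24 hr compound treatment at 37 C and 5% CO2, luminescence reported Gli1 response element activity.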

In assay [5] the target is Estrogen receptor beta (Homo sapiens) (UniProt Q92731). Nature of the assay: qHTS assay to identify small molecule agonists of the estrogen receptor beta (ER-beta) signaling pathway (AID 1259377; active = well fitted activation curve with a large enough effect in the signal ratio in the repeat runs, not every such curve was filed as active; the % refers to the signal ratio). In short, it runs like this:
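Agonist mode cell assay in GripTite HEK293T cells expressing an ER-beta fusion that drives beta-lactamase from an Upstream Activator Sequence; 16 hr compound exposure at 37C, then 2 h LiveBLAzer B/G FRET substrate at room temperature, fluorescence read-out.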

Assay [6] is described as follows: qHTS assay to identify small molecule agonists of the androgen receptor (AR) signaling pathway in the presence of an antagonist - cell viability counter screen (AID 1259379). Also: nearly all actives have a fitted effect of over 25% in size. Also: potency is read from the fitted curve at half-maximal effect. In short, it runs like this:
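Nilutamide-containing (3.0uM final) MDA-kb2 cultures, 3,000 cells/well, were treated with compounds across 15 concentrations. After 16 hr at 37C with no CO2, cell viability was determined by CellTiter-Fluor fluorescence in the luciferase assay wells.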

Assay [7] in a line: qHTS assay to identify small molecule agonists of the estrogen receptor beta (ER-beta) signaling pathway - cell viability counter screen (AID 1259380). Also: nearly all actives have a fitted effect of over 30% in size. Also: potency is read from the fitted curve at half-maximal effect. In short, it runs like this:
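Steps: plate ER-beta-UAS-bla HEK293T cells, rest 6 hr; add compounds in DMSO; incubate 16 hr at 37C, 5% CO2; add FRET substrate 2 hr; add CellTiter-Glo, wait 30 min at room temperature; read luminescence.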

Assay [8] deals with Estrogen receptor (Homo sapiens) (UniProt P03372). Put plainly: qHTS assay to identify small molecule agonists of the estrogen receptor alpha (ER-alpha) signaling pathway in the presence of an antagonist (AID 1259383; calls by dose curve; also: top concentration of the series differs between compounds; nearly all actives have a fitted effect of over 15% in size). In short, it runs like this: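 Readout was ERE-driven luciferase luminescence in VM7Luc4E2 cells, which express full-length ER-alpha endogenously. Compounds were tested at 15 concentrations for 22hr alongside 10.0nM ICI-182,780 (final concentration).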

Assay [9] can be described thus: qHTS assay to identify small molecule agonists or antagonists of the thyroid stimulating hormone receptor (TSHR) signaling pathway - wild type cell line counter screen (AID 1259384; calls by dose curve). In a few lines: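 Counter screen in untransfected Hek293: compounds (15-point titration, triplicate) plus phosphodiesterase inhibitor Ro20-1724 added after 18 h plating; 30 min RT. Intracellular cAMP via competitive d2/cryptate immunoassay, 1 h incubation.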

In assay [10] the target is Thyrotropin receptor (Homo sapiens) (UniProt P16473). Nature of the assay: qHTS assay to identify small molecule antagonists of the thyroid stimulating hormone receptor (TSHR) signaling pathway (AID 1259385; calls by dose curve; also: nearly all actives have a fitted effect of over 20% in size; also: potency is read from the fitted curve at half-maximal effect). In short, it runs like this: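 Antagonist mode: compound-treated TSHR-expressing HEK293 cells were stimulated with 1.5 ng/mL TSH (final) in presence of Ro20-1724 for 30 min at RT. HTRF cAMP detection after 1 h; each compound tested at 15 concentrations, triplicate.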

A short description of assay [11]: qHTS assay to identify small molecule agonists of the estrogen receptor alpha (ER-alpha) signaling pathway in the presence of an antagonist - cell viability counter screen (AID 1259386).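 Also: cells exposed to compounds for 22 h at 37 °C before the viability read; nearly all actives have a fitted effect of over 30% in size.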 Also: potency is read from the fitted curve at half-maximal effect. In a few lines: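 In this counter screen, compound effects on VM7Luc4E2 viability were tested in the presence of the antagonist ICI-182,780 at 10.0nM final. Compounds were dosed at 15 concentrations, exposure lasted 22hr, and the CellTiter-Fluor signal was read.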

Assay [12] is described as follows: qHTS assay to identify small molecule antagonists of the sonic hedgehog signaling (Shh) pathway (AID 1259369; calls by dose curve; also: nearly all actives have a fitted effect of over 45% in size; also: potency is read from the fitted curve at half-maximal effect). In a few lines:
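Stable Gli1-Luc reporter NIH/3T3 clone; quantitative HTS in stimulated mode with conditioned medium. Luminescence measured after 24hr compound treatment at 37 C.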

Assay [13] has as its target Estrogen receptor beta (Homo sapiens) (UniProt Q92731). Put plainly: qHTS assay to identify small molecule antagonists of the estrogen receptor beta (ER-beta) signaling pathway (AID 1259378; active = well fitted inhibition curve with a large enough effect in the signal ratio in the repeat runs, not every such curve was filed as active; the % refers to the signal ratio; also: potency is read from the fitted curve at half-maximal effect). In short, it runs like this: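 Antagonist mode: compounds added to beta-lactamase reporter HEK293T ER-beta-UAS cells stimulated with E2 (1nM final), 16 hr at 37C. LiveBLAzer B/G FRET substrate, 2 hours room temperature, fluorescence read-out.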

Assay [14] concerns the target Androgen receptor (Homo sapiens) (UniProt P10275). Nature of the assay: qHTS assay to identify small molecule antagonists of the androgen receptor (AR) signaling pathway using the MDA cell line in the presence of 0.5 nM R1881 (AID 1259243). Also: potency is read from the fitted curve at half-maximal effect; nearly all actives have a fitted effect of over 50% in size. In a few lines:
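Antagonist mode quantitative HTS in MDA-kb2 MMTV-luciferase cells, agonist R1881 at 0.5 nM final, 16 hr exposure at 37C and 0% CO2, luminescent detection.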

Assay [15] is described as follows: qHTS assay to identify small molecule agonists of the sonic hedgehog signaling (Shh) pathway - cell viability counter screen (AID 1259366). Also: nearly all actives have a fitted effect of over 50% in size. Also: potency is read from the fitted curve at half-maximal effect. In a few lines: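 Cells are plated at 2,000 per well and left 4hr at 37C, 5% CO2 before compound addition. After 23hr of treatment, CellTiter-Fluor reagent is added for 1hr at 37C and fluorescence is measured.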
A short description of assay [16]: qHTS assay to identify small molecule antagonists of the sonic hedgehog signaling (Shh) pathway - cell viability counter screen (AID 1259367). Also: nearly all actives have a fitted effect of over 55% in size. Also: potency is read from the fitted curve at half-maximal effect. In short, it runs like this:
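Viability was read by CellTiter-Fluor fluorescence in the same wells, reagent added 23 hr into compound treatment and incubated 1 hr at 37C. The 3T3 Gli1-Luc reporter cells (2,000/well) received conditioned medium after compound and ran 24 hr.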

For assay [17], the target named is Androgen receptor (Homo sapiens) (UniProt P10275). Nature of the assay: qHTS assay to identify small molecule agonists of the androgen receptor (AR) signaling pathway in the presence of an antagonist (AID 1259381; calls by dose curve; also: nearly all actives have a fitted effect of over 15% in size). In a few lines: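 Reporter-gene luminescence from MDA-kb2 cells exposed 16hr at 37C (0% CO2) to 15-point compound titrations with 3.0uM final nilutamide as AR antagonist.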

Assay [18] can be described thus: qHTS assay to identify small molecule antagonists of the estrogen receptor beta (ER-beta) signaling pathway - cell viability counter screen (AID 1259382). Also: nearly all actives have a fitted effect of over 55% in size. Also: potency is read from the fitted curve at half-maximal effect. In short, it runs like this:
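Viability is scored by CellTiter-Glo luminescence (30 min, room temperature) in ER-beta-UAS-bla HEK293T wells already read for reporter fluorescence. Compound exposure lasts 16 hr at 37C alongside 1nM 17-beta-estradiol in charcoal-stripped serum medium.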

In assay [19] the target is Estrogen receptor (Homo sapiens) (UniProt P03372). Put plainly: qHTS assay to identify small molecule antagonists of the estrogen receptor alpha (ER-alpha) signaling pathway using the BG1 cell line in the presence of 0.1 nM 17-beta-estradiol (AID 1259244). Also: nearly all actives have a fitted effect of over 50% in size. Also: potency is read from the fitted curve at half-maximal effect. In a few lines:
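Reporter is a stably transfected luciferase under four estrogen responsive elements in VM7Luc4E2 cells expressing native full-length ER-alpha; inhibition of 0.1 nM (final) 17beta-estradiol-driven signal over 22 h is read by luminescence.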

A short description of assay [20]: qHTS assay to identify small molecule phospholipidosis (PLD) inducers (AID 1259344; active = well fitted curve in the direction sought with a large enough effect; an effect the other way counts as inactive or inconclusive). In a few lines:
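Phospholipid accumulation was scored by imaging: fixed, Hoechst-counterstained HepG2 cells stained with LipidTOX Red after 24 h compound exposure at 37 C. Read-outs were pit count and pit intensity per well or per cell, with amiodarone and DMSO controls.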

Inconclusive results are not listed. Calls of active or inactive are those of the source. Unless noted, calls follow the shape of the dose curve; as a rule, active = well fitted curve in the direction sought with a large enough effect in the repeat runs; inconclusive = weak or mixed curves; inactive = no such curve, though single readings can be large; an effect the other way counts as inactive or inconclusive.

The values that follow come from PubChem BioAssay (Tox21).

Sequence of Thyrotropin receptor (Homo sapiens) (P16473 whole entry, looked up): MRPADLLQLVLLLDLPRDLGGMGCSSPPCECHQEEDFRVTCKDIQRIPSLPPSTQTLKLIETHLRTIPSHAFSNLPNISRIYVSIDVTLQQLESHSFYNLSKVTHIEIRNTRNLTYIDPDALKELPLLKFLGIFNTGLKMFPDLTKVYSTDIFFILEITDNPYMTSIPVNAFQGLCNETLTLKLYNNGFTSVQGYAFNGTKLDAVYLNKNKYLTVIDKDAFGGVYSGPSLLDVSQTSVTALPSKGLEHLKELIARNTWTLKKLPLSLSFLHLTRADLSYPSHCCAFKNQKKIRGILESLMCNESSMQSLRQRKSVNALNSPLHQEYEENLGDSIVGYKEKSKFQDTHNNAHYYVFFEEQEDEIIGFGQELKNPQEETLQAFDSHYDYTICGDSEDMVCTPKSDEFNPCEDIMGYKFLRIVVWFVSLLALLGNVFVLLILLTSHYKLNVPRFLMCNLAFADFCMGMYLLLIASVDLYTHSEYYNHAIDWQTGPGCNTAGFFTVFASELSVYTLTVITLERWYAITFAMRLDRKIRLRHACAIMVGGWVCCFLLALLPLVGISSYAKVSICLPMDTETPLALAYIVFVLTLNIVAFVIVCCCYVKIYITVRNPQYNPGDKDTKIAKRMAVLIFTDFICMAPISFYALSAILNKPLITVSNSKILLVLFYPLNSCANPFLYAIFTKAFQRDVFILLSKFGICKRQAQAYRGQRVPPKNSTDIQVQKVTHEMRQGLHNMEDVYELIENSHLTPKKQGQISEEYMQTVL
Sequence of Androgen receptor (Homo sapiens) (P10275 whole entry, looked up): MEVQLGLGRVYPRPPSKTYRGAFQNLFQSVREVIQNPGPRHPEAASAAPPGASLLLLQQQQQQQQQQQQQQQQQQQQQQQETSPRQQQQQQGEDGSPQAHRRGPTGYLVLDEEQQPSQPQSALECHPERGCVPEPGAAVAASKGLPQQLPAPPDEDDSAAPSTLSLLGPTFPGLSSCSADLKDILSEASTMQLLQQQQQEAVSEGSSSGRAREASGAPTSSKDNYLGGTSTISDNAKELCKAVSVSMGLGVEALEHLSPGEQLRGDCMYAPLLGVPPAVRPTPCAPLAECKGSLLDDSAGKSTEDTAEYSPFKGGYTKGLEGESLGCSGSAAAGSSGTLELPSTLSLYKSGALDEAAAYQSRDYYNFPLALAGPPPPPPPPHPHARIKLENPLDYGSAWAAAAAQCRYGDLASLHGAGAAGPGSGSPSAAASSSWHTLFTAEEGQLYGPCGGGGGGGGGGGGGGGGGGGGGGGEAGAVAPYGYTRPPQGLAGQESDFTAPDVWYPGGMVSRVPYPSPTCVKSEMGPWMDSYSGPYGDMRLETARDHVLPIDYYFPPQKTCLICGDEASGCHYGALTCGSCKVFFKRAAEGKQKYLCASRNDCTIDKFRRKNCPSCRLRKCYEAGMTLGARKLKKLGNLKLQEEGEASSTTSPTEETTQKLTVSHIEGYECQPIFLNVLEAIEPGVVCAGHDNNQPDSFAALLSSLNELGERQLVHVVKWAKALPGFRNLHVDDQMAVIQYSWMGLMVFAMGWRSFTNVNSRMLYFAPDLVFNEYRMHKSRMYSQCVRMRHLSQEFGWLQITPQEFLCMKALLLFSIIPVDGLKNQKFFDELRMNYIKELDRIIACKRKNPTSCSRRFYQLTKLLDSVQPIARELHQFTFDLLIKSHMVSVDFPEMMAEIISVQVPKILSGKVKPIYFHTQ
Sequence of Estrogen receptor beta (Homo sapiens) (Q92731 whole entry, looked up, the tested form may be a part): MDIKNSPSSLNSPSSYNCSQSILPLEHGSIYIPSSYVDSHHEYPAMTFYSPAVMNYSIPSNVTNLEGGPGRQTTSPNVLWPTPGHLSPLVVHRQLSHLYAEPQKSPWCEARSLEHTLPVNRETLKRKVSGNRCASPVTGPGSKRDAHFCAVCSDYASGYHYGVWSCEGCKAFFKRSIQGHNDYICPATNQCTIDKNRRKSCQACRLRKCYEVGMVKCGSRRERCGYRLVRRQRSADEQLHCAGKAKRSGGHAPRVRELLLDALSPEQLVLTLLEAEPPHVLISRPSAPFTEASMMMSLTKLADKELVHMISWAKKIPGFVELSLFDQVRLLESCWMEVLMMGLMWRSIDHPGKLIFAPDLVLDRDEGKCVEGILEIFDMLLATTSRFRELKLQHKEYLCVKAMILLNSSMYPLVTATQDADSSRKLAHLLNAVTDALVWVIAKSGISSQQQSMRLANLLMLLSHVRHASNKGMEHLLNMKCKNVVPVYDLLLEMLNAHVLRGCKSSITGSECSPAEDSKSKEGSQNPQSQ
Sequence of Estrogen receptor (Homo sapiens) (P03372 whole entry, looked up): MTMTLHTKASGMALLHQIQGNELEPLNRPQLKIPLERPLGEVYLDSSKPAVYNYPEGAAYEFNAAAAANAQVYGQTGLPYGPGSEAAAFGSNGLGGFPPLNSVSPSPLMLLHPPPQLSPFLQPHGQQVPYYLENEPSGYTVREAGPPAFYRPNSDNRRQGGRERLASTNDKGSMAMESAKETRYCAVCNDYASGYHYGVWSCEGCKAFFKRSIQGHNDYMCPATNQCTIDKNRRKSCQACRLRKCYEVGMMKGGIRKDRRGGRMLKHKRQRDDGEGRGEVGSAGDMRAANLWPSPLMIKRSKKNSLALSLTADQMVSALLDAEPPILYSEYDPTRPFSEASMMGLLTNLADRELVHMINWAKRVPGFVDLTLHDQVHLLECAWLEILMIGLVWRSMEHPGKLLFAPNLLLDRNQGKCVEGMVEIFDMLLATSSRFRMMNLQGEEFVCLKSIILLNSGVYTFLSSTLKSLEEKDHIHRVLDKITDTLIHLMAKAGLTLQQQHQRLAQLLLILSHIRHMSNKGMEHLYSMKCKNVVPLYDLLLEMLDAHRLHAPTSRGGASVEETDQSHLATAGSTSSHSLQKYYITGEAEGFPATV

Consider `CCCCCCCCn1sc(Cl)c(Cl)c1=O`, for which the Potency in assay [1] was 15.4 µM (active); in assay [6], 27.3 µM (active); in assay [7], 12.2 µM (active); in assay [10] it was 61.1 µM (active). For the same compound, the Potency result in assay [2], in [3], in assay [4], in assay [5], in [8] and in [11] was “inactive” each time. Moreover, the compound was classed as inactive in assay [9].
`CC(C)(C)c1ccc(C(=O)CCCN2CCC(OC(c3ccccc3)c3ccccc3)CC2)cc1`: the Potency was 21.1 µM (active) in assay [1], 11.9 µM (active) in assay [12], 13.3 µM (active) in assay [13] and 29.8 µM (active) in assay [6]. The Potency result in assay [2], in assay [3], in assay [4], in [5], in [10] and in assay [11] was “inactive” in each case. The call in assay [9] was inactive.
For the compound `CCc1cc(Cc2cc(CC)cc(C(C)(C)C)c2O)c(O)c(C(C)(C)C)c1`, the Potency in [14] is 30.6 µM (active); in assay [15], 61.1 µM (active); in [16] it was 61.1 µM (active); in assay [12], 27.3 µM (active); in [6], 54.5 µM (active); in [7] it was 19.3 µM (active). For the same compound, the Potency in [11] was 48.6 µM (active). Also, the Potency result in assay [2], in assay [3], in assay [4], in assay [17] and in assay [10] was “inactive” in each case. Besides, the compound was called inactive in assay [9].
In the case of `Cc1ccc(O)c(C(C)(C)C)c1`, the Potency result in assay [1], in assay [3], in assay [15], in assay [16], in [4] and in assay [6] was “inactive” throughout. Further, the Potency result in [18], in assay [10] and in [11] was “inactive” each time.
For `CC(C)CCCCCCCCCCCCCCC(=O)O`, the Potency result in assay [1], in assay [2], in [3], in assay [16], in assay [5] and in [13] was “inactive” in each case. The Potency result in assay [6] and in assay [18] was “inactive” in each case. For the same compound, the Potency in [7] is 54.5 µM (active).
For `CCC1OCC(COc2ccc(Oc3ccccc3)cc2)O1` (configuration not stated), the Potency result in assay [1], in [3], in [5], in assay [13], in assay [6] and in assay [7] was “inactive” each time. In addition, the Potency entry in [18] and in assay [11] was “inactive” in each case. In addition, the Potency in assay [2] was 17.2 µM (active); in assay [16], 61.1 µM (active). Besides, in assay [9], the call was inactive.
Regarding `CC(C)(C)CC(C)(C)c1ccc(O)c(Cc2ccc(Cl)cc2Cl)c1`, the Potency in [14] was 29.8 µM (active); in [19] it was 33.5 µM (active); in assay [7], 11.9 µM (active); in assay [18], 29.8 µM (active); in assay [11] it was 29.8 µM (active). Also, the Potency entry in assay [20], in [2], in assay [4], in assay [17], in assay [8] and in [10] was “inactive” throughout. In assay [9], the outcome was inactive.
For the compound `COc1cccc2c1C(=O)c1c(O)c3c(c(O)c1C2=O)C[C@@](O)(C(=O)CO)C[C@@H]3O[C@H]1C[C@H](N)[C@H](O[C@@H]2CCCCO2)[C@H](C)O1`, the Potency in assay [14] was 2.11 µM (active); in assay [15] it was 11.9 µM (active); in [16], 11.9 µM (active); in assay [11], 23.7 µM (active). The Potency entry in assay [19], in [20], in [3], in assay [4], in [17] and in assay [8] was “inactive” throughout. In addition, in [10], the Potency result is “inactive”. For the same compound, in assay [9], the result was inactive.
On to `CS(=O)(=O)CCNCc1ccc(-c2ccc3ncnc(Nc4ccc(OCc5cccc(F)c5)c(Cl)c4)c3c2)o1`, for which the Potency was 13.3 µM (active) in assay [14], 29.8 µM (active) in [19], 15 µM (active) in assay [6] and 13.3 µM (active) in assay [18]. For the same compound, the Potency entry in assay [20], in assay [3], in assay [15], in assay [16], in assay [4] and in assay [17] was “inactive” throughout. For the same compound, the Potency result in [8], in assay [10] and in assay [11] was “inactive” throughout. In [9], the call was inactive.
`C/C(=C(/OCCOc1ccc(Cl)cc1)c1ccc(Cl)cc1Cl)n1ccnc1`: the Potency entry in [1], in assay [3], in assay [16], in assay [5], in [6] and in [10] was “inactive” in each case. In assay [11], the Potency entry was “inactive”. For the same compound, the Potency in assay [13] is 13.3 µM (active); in assay [7] it was 15 µM (active). The compound was classed as inactive in assay [9].
In the case of `c1ccc(CSCc2ccccc2)cc1`, the Potency result in assay [1], in assay [3], in assay [15], in [16], in assay [4] and in assay [12] was “inactive” each time. In addition, the Potency result in assay [6], in assay [7], in [18] and in assay [11] was “inactive” throughout.
For `Clc1ccc2n[nH]nc2c1`, the Potency result in [1], in [3], in [16], in assay [4], in assay [6] and in assay [7] was “inactive” each time. Also, the Potency entry in assay [18], in assay [10] and in assay [11] was “inactive” each time. In assay [9], the compound was called inactive.
